# Laboratory results: ChEMBL document CHEMBL4888484, “Replenishing the malaria drug discovery pipeline: Screening and hit evaluation of the MMV Hit Generation Library 1 (HGL1) against asexual blood stage Plasmodium falciparum ,using a nano luciferase reporter read-out” (2022)
# Among all 150,000 compounds or so, about 540 (0.36%) showed an effect of 50% or more. This is one part of a sample in which strong results are shown more often than they occur.
# System: Plasmodium falciparum
# Experiment: Primary screen in NF54 nanoGlo assay, in single point, at 2uM, 72h; a lower Z score goes with more inhibition
# Type: functional, Erythrocyte
# Conditions: timepoint 72 hour
Compound,% Inhibition,Z score
C[C@@H](NC(=O)NC1CCc2[nH]cnc2C1)c1ccc(F)cc1 (stereo not given in full),-10%,1.89
N[C@H]1C[C@@H](c2cc(N3CCN(C4CCCCC4)CC3)nc(N3CCCC3)n2)C1,56%,-8.12
Cc1ccc2c(c1)C(=O)N1CCCC1C(=O)N2CC(=O)NCC1CCCO1 (stereo not given),-1%,0.1
N#C[C@@H](C(=O)NCc1ccccc1)c1nc2ccccc2s1,-2%,0.39
CCCN(CCC)C(=O)c1cc(F)ccc1OC,-10%,1.09
Cc1cccc2c1OCC[C@H]2NC(=O)Cn1cnc2c1CCNC21CCOCC1,-5%,0.76
O=C(C1CCC1c1ccc(F)cc1)N1CCCC(c2nc3ccc(F)cc3o2)C1 (stereo not given),-10%,1.06
COc1ccc(CN(Cc2ccncc2)CC2CCN(C3CCN(C)CC3)CC2)c(F)c1,88%,-10.13
COc1cccc(C(=O)C[n+]2cc(-c3ccc(Br)cc3)n(C)c2N)c1,35%,-0.41
COc1ccc(-n2nc(C(=O)N3CCN(C)CC3)c(=O)n(Cc3cccc(C(F)(F)F)c3)c2=O)cc1OC,-2%,0.34
CCOCC1CCN(CCc2ccc3c(c2)CCO3)CC1,-4%,0.71
CN1CCN(C2(CNC(=O)Nc3ccccc3C(F)(F)F)CCCC2)CC1,-2%,0.33
O=C(Cn1cnnn1)NCc1ccc2c(c1)CCC2,-44%,5.16
COc1ccccc1N(C)Cc1c(C)noc1C,7%,-0.98
CN1CC[C@H](CN(C)Cc2ccc3cc(O)ccc3c2)C1,56%,-7.71
Cn1cc(Cl)cc1C(=O)N1CCN(Cc2ccccc2F)C(=O)C1,-2%,0.24
Cc1nn(C(C)(C)C)c2nc(C3CC3)cc(C(=O)N(C)Cc3cccc(C#N)c3)c12,-7%,1.44
CC1CC(C(=O)N2CCN(C(=O)Cc3c[nH]c4ccccc34)CC2)C1 (stereo not given),-3%,0.48
N#Cc1c(NC(=O)Nc2cn3ccccc3c2C#N)cn2ccccc12,65%,1.13
Cc1ccc(Nc2nc(N)nc(CN3CCCCCCC3)n2)cc1,-5%,0.66
CCOC(=O)c1n[nH]cc1CNCc1cccnc1N(C)C,4%,-0.61
CC[C@@H](CNc1cc(NC2CC2)ncn1)C(=O)O,-7%,1.58

Compound,% Inhibition,Z score
CCc1cnc(CN2CCC[C@H]2c2noc(CC)n2)o1,-10%,1.41
CC(C)[C@@H]1CC[C@H](C)C[C@H]1OC(=O)Cn1cc(-c2ccc(Cl)cc2)[n+]2c1CCC2,79%,-6.99
Fc1ccc(COc2cccc(CNCCN3CCOCC3)c2)cc1,33%,1.13
O=S(=O)(c1ccc(Cl)s1)N1CCc2nc(-c3ccc(Cl)cc3)ncc2C1,-11%,1.78
CCc1cccc(NC(=O)Cn2ccc3ccc(-c4nnc(C)o4)cc32)c1,78%,-9.29
Cc1nn(C(C)(C)C)c2nc(C3CC3)cc(C(=O)N(C)c3ccccc3)c12,55%,-8.04
COCc1ccc(CNCc2cc3cc(Cl)c(Cl)cc3[nH]2)cc1,-13%,1.44
CC1(N2CCOCC2)CCN(c2ncc(C(F)(F)F)s2)CC1,-5%,0.84
CCN(CC)C(=O)Nc1ccc(-c2c(C)nn(CC(N)=O)c2C)cc1,1%,-0.2
Cc1cccc(Cn2c(C(=O)Nc3ccccc3)cc3cc(NC(=O)C4CCC4)ccc32)c1,13%,-2.41
CCn1ncc(C(CC(=O)c2ccccc2)CC(=O)c2ccccc2)c1C,-8%,1.07
Cc1ccc(S(=O)(=O)N2CCC([C@H](NC(=O)c3ccccc3)C(=O)N3CCCC3)CC2)cc1,-14%,1.34
CCC(C)(CC)[C@@](O)(C#CC[N+]1(Cc2ccccc2)CCCCC1)c1ccccc1,38%,-1.99
O=C(NCc1ccccc1)c1[nH]cnc1C(=O)N1CCCCC1,11%,-1.23
O=C(Nc1ccc(Cl)cc1)N1Cc2nc[nH]c2C[C@H]1c1nc(-c2ccc3ccccc3c2)no1,19%,-2.22
O=S(=O)(c1ccccc1)N1CCC(OCCOc2cccnc2)CC1,-7%,1.14
CCn1cc(-c2nc(-c3ccccc3)no2)c(=O)c2cc(F)c(N3CCCCC3)cc21,-9%,1.55
CCS(=O)(=O)Nc1ccnn1[C@@H](C)C1CC1,3%,-0.45
COc1ccccc1-n1c(=O)n(C2CCCC2)c(=O)c2c1ncn2Cc1ccccc1Cl,37%,-4.79
CCN(CC)S(=O)(=O)c1ccc2c(c1)nnn2CCNC(=O)Nc1cccc(F)c1,26%,-2.96
FC(F)[C@H](NCc1nnc(C2CC2)s1)c1ccccc1,2%,-0.43
O=C(O)[C@H]1CCCN(c2nc(-c3ccsc3)nc3ccccc23)C1,-12%,2.15

Compound,% Inhibition,Z score
CCCc1c(C(=O)N2CCNc3ncccc32)cnn1C1CCCC1,-7%,1.14
COc1nc(NC[C@H]2CCCN2C(C)C)ncc1F,64%,-12.06
CN1CCN(S(=O)(=O)N[C@@H](CO)c2ccc(F)cc2)CC1,-12%,2.47
COC(C)[C@H](C)NCC(C)c1ccccc1 (stereo not given in full),73%,1.55
CC(=O)N[C@H]1CCN(S(=O)(=O)c2sccc2Cl)C1,0%,-0.08
Cc1nc(CNc2ccc(S(=O)(=O)CCO)cc2)cs1,-22%,4.06
Clc1ccc(-c2cn3c(nc4ccccc43)c(-c3ccccc3)n2)cc1,-43%,5.09
O=c1c2ccoc2ccn1Cc1ccc(OC(F)F)cc1,-8%,0.89
Cn1n[n+](CCCCC(Cl)(Cl)Cl)c2ccccc21,65%,-4.82
Cc1c(C(=O)NC2CCN(c3ccc(=O)n(C)n3)CC2)cc(-c2ccc(F)cc2)n1C,-5%,0.6
Cc1oc(-c2ccc(C(=O)NCCN(C)C)cc2)nc1CN1CCc2ccccc21,-14%,1.84
Cc1cc(O)nc2ccc(NC(=O)c3cccc(F)c3)cc12,5%,-0.52
COc1nc(NCC2CCN(CC(C)C)CC2)ncc1F,-2%,0.24
Cc1ccc(CNC(=O)NCC(=O)N2CCC=C(F)C2)cc1,0%,0.03
COc1ccccc1C(=O)NC1=NN2C(=NC(c3ccc(Cl)cc3)=C[C@H]2c2ccc(Cl)cc2)N1,97%,-10.07
CCn1ccc(C(=O)N[C@H]2CCOC[C@@H]2OC)n1,-7%,0.83
O=C(N[C@@H]1CN(Cc2ccccn2)CCC[C@H]1O)c1ccc(OCc2ccccc2)cc1,59%,-6.9
CCOC(=O)N1CCC(C)(CN2CCS(=O)(=O)C[C@@H](C)C2)CC1,-13%,1.46
CCn1cnc2c(N3CCC[C@H](CC(C)(C)C(N)=O)C3)ncnc21,8%,-1.51
Cc1ccsc1C(=O)NCCNc1ncccn1,-7%,0.93
COc1cccc(NC(=O)Cn2ccc3ccc(-c4nnc(C)o4)cc32)c1,7%,-0.81
Cc1ccccc1-c1oc(C)c(C)[n+]1[O-],2%,-0.28

Compound,% Inhibition,Z score
Cc1cc2ncc(-c3nc([C@H]4CCOC(C)(C)C4)no3)c(C)n2n1,-5%,0.67
CN(C)c1ncc(CN[C@H]2[C@H](c3ccccc3)C2(C)C)cn1,10%,-1.13
Cc1nn(CCO)c(C)c1[C@@H]1NCCc2[nH]cnc21,-16%,2.3
CC(C)CNC(=O)CS(=O)(=O)Cc1ccccc1,-6%,1.18
CC1=NO[C@H](C(=O)NCC2(Cn3ccnc3C)CC2)C1,-4%,0.75
Cc1ccc(S(=O)(=O)c2cn(Cc3ccccc3)c3cc(N4CCCCC4)c(F)cc3c2=O)cc1,-24%,2.28
CCn1c(CN2CCCC2)nc2cc(S(=O)(=O)N3CCCCC3)ccc21,-46%,5.44
c1ccc(C(c2ccccc2)N2CCN(c3nn4cnnc4c4ccccc34)CC2)cc1,81%,-11.8
CCc1nc(C)cc(N(C)CCn2nc(C)cc2C)n1,-18%,1.72
CCCN1CCN(C(=O)c2ccnc(N3CCN[C@H](c4ccccc4)C3)c2)CC1,-13%,1.36
Cc1ccc(CN2CCN(C[C@@H](O)Cn3c4ccccc4n4c(=O)cc(C)c(C#N)c34)CC2)c(C)c1,86%,-13.14
O=C(CCCn1cccn1)NS(=O)(=O)c1ccc2ccccc2c1,-7%,0.99
O=C(Cc1ccc(Cl)cc1)Nc1cnc(-n2ccnc2)nc1,4%,-0.61
C[C@@H](CNc1cnc2ccccc2n1)N1CCOCC1,20%,-2.58
CCNC(=O)c1cc(NCCc2nccn2Cc2ccccc2)ccn1,-9%,0.95
O=C(Nc1cccc(C(F)(F)F)c1)C1(F)C(F)(F)C(F)(F)C(F)(F)C(F)(F)C1(F)F,2%,-0.22
COc1cc(C(c2c(C)n(C)n(-c3ccccc3)c2=O)c2c(C)n(C)n(-c3ccccc3)c2=O)c(Br)c(Br)c1OCc1ccccc1,35%,-0.45
CCCCNC(=O)N1CC[C@H](c2ccn[nH]2)C1,-16%,1.68
CCN(CC)CC(O)COc1c(Br)cc(C(C)(C)c2cc(Br)c(OCC(O)CN(CC)CC)c(Br)c2)cc1Br (stereo not given),99%,-13.36
